# Source: PubChem BioAssay (National Center for Advancing Translational Sciences (NCATS))
# RECQ1 inh = qHTS Assay for Inhibitors of RecQ-Like Dna Helicase 1 (RECQ1); RECQ1 DNA unwinding, red fluorescence kinetic read; Potency, µM (titrated, usually from 57.3 µM), without a hit: at the top dose activity, negative = inhibition, usual class: inhibitors; hit rate 0.54% among 240,000; AID 2549, 2010;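 further: plate controls were vehicle for no effect and no enzyme for full effect; nearly all actives have a fitted effect of over 30% in size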
#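 RECQ1T1 50 nM; forked duplex (20 bp + 30-nt ss tails) 200 nM, ATP 2 mM final; pH 8.0, 2 mM MgCl2, 2.5 ug/ml poly(dI-dC); 15 min compound preincubation; discontinuous kinetic read over 2 h at RT.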
# FEN1 inhibitor = qHTS Assay for the Inhibitors of Human Flap endonuclease 1 (FEN1); P39748; AID 588795, 2011; Potency, µM (titrated, usually from 114 µM), for inactives: at the highest dose activity change, negative = inhibition, usual class: inhibitors; hit rate 0.35% among 390,000; Recombinant FEN1 flap cleavage, fluorescence, 15 min; further: on the % scale 0 is the no-effect control and ±100 the full control effect; nearly all actives have a fitted effect of over 65% in size
#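 Quantitative HTS format: each compound was titrated, incubated with 10 nM nuclease for 15 min at room temperature, then challenged with flap substrate at 50 nM final. Signal change over 15 min gave concentration–effect curves.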
# BLM helicase inh-1 = qHTS Assay for Inhibitors of Bloom's syndrome helicase (BLM). recombinant BLM DNA unwinding, fluorescence dequenching. Potency, µM (series often up to 56.1 µM), inactives show top-dose activity change, negative = inhibition, most hits filed as inhibitors. hit rate 0.2% among 350,000;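 further: plate controls were vehicle for no effect and no enzyme for full effect; nearly all actives have a fitted effect of over 35% in size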
# WRN helicase inh-1 = qHTS for Inhibitors of WRN Helicase. Bifunctional 3'-5' exonuclease/ATP-dependent helicase WRN (Homo sapiens), Q14191. WRN helicase unwinding, fluorescent forked duplex, kinetic. Potency, µM (highest dose often 114 µM), inactives show at the highest dose activity change, negative = inhibition, most hits filed as inhibitors. hit rate 0.46% among 360,000. AID 651768, 2012; further: on the % scale 0 is the no-effect control and ±100 the full control effect; nearly all actives have a fitted effect of over 55% in size
# Target sequence (Q14191 whole entry, looked up): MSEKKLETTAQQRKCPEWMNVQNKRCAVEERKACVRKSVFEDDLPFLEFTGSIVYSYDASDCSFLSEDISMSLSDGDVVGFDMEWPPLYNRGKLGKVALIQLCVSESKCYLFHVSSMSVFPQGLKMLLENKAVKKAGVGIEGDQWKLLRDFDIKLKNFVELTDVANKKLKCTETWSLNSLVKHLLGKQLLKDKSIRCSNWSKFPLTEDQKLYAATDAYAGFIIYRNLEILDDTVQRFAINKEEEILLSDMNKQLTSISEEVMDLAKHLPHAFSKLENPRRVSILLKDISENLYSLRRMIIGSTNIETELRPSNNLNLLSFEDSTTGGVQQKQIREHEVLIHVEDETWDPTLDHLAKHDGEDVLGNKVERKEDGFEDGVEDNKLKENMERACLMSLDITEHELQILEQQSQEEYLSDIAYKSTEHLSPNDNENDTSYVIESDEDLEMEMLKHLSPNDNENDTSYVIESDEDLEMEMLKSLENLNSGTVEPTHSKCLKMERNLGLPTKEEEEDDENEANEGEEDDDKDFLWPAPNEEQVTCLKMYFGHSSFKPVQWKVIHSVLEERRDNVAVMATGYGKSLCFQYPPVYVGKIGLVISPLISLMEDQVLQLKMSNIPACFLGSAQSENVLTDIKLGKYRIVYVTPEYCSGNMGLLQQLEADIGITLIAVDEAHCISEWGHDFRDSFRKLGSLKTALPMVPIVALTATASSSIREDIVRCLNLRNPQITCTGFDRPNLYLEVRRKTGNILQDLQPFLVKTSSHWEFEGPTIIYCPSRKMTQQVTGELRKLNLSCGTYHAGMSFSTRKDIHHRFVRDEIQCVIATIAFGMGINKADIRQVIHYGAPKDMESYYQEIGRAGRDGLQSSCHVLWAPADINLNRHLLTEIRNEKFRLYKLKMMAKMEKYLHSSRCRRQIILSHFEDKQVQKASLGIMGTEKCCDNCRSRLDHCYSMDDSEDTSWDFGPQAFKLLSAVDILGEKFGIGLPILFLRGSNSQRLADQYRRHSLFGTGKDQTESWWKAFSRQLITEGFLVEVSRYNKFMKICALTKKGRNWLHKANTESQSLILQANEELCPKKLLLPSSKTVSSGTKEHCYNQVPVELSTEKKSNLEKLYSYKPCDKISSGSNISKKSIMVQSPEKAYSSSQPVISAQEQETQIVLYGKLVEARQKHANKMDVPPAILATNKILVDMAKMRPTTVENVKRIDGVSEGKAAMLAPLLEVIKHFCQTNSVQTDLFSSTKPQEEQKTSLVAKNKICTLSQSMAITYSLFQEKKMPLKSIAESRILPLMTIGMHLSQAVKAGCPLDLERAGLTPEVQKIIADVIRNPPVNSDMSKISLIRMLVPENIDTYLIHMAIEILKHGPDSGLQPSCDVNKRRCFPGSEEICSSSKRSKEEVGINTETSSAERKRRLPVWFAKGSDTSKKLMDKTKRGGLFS
#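 Fluorescence dequenching readout, ex 525 nm/em 598 nm, kinetic mode: forked duplex DNA (100 nM final) with adjacent fluorophore and quencher unwound by WRN (20 nM final) with 2 mM ATP. Compound preincubation 15 min, room temperature.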
# APE1 inh = qHTS Assay for Inhibitors of the Human Apurinic/apyrimidinic Endonuclease 1 (APE1); recombinant APE1, TAMRA/BHQ-2 abasic DNA cleavage fluorescence; Potency, µM (highest dose often 65.8 µM), inactives show top-dose activity change, negative = inhibition, most hits filed as inhibitors; hit rate 0.35% among 350,000;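 further: plate controls were vehicle for no effect and reference inhibitor for full effect; nearly all actives have a fitted effect of over 55% in size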
#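 Incision of a quenched TAMRA/BHQ-2 THF abasic-site duplex (50 nM) by 0.75 nM APE1, after 15 min compound preincubation, measured as fluorescence increase over three 60 s reads. Values normalized to buffer, DMSO and NSC13755 control wells.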
# WRN helicase inh-2 = qHTS for Inhibitors of WRN Helicase: Confirmatory Assay for Cherry-picked Compounds | shares compounds with WRN helicase inh-1 | WRN helicase DNA unwinding, fluorescence kinetic | Potency, µM (series often up to 57.1 µM), for inactives: at the top dose activity, negative = inhibition, hits mostly inhibitors | hit rate 63% among 610; further: nearly all actives have a fitted effect of over 65% in size
# TO DNA binding = qHTS for Inhibitors of WRN Helicase: Thiazole Orange DNA Binding Counterscreen; Potency, µM (series often up to 57.1 µM), without a hit: at the highest dose activity change, negative = inhibition, most hits filed as inhibitors; hit rate 10% among 610; thiazole orange DNA binding displacement, fluorescence; shares compounds with WRN helicase inh-1;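 further: drop in dye fluorescence marks compound binding to DNA; on the % scale 0 is the no-effect control and ±100 the full control effect; nearly all actives have a fitted effect of over 60% in size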
# BLM helicase inh-2 = qHTS for Inhibitors of WRN Helicase: BLM Helicase Counterscreen for WRN Inhibitors | shares compounds with WRN helicase inh-1 | Potency, µM (doses to about 57.1 µM), for inactives: at the highest dose activity change, negative = inhibition, most hits filed as inhibitors | Recombinant BLM helicase DNA unwinding, red fluorescence | hit rate 60% among 610; further: nearly all actives have a fitted effect of over 60% in size
# * = called active by the depositor; i = inactive; ? = inconclusive; . = not tested or not shown; [ ] = remark or other dose. Most compounds without a hit are left out; they make up all but 0.87% or so of the library. The call rests on the fitted dose curve; in most records, active means well fitted curve in the direction sought with a large enough effect; inconclusive means small, poorly fitted or top-dose-only effect, or another doubt; inactive means no such curve, though single readings can be large; an effect the other way counts as inactive or inconclusive. Potency means the concentration at half of the fitted maximal effect.
SMILES,RECQ1 inh,FEN1 inhibitor,BLM helicase inh-1,WRN helicase inh-1,APE1 inh,WRN helicase inh-2,TO DNA binding,BLM helicase inh-2
CC(=O)Nc1ccc(C=NNc2ccc([N+](=O)[O-])cc2S(=O)(=O)Nc2ccccc2C(=O)O)cc1,.,?,.,-29.7%,?,.,.,.
CC(C)[C@H]1COCCS(=O)(=O)N1Cc1cccc([N+](=O)[O-])c1,.,-9.6%,.,.,.,.,.,.
O=C(NCCCN1CCOCC1)c1sc2cc([N+](=O)[O-])ccc2c1Cl,12.9%,?,0.9%,28.2µM*,0.0%,-11.6%,-14.8%,?
Cc1nnc(Sc2cc(NCCCO)c([N+](=O)[O-])c3nonc23)s1,-4.2%,44.7µM*,-14.6%,22.4µM*,-3.9%,?,-12.7%,?
Cc1ccccc1NC(=O)Cn1c(=O)n(Cc2ccco2)c(=O)c2cccnc21,.,?,-7.1%,.,.,.,.,.
CNc1ccccc1C(C)(C)c1cc(-c2cccc(Br)c2)no1,-14.0%,-29.9%,-7.6%,79.4µM*,55.8%,?,-7.0%,?
N#Cc1c(-c2ccc(Cl)c([N+](=O)[O-])c2)no[n+]1[O-],.,.,.,.,.,19.2µM*,-12.8%,21.5µM*
O=C(COC(=O)c1ccc([N+](=O)[O-])o1)c1ccccc1,-10.5%,-14.4%,7.3%,-6.4%,-2.1%,.,.,.
CCOC(=O)NC1(NCC(C)C)Oc2ccccc2O1,?,-10.8%,-0.3%,-13.4%[57.1 µM],?,.,.,.
CCC(C)NC(=O)c1cn(CC)c2ccc(S(=O)(=O)N3CCc4ccccc4C3)cc2c1=O (centres undefined),.,-17.3%,-10.7%,.,.,.,.,.
COc1cc(/C=C2\SC(=Nc3cccnc3)NC2=O)cc(OC)c1OC,-13.3%,-16.9%,-4.6%,12.6µM*,13.4%,-15.7%,-4.8%,-15.7%
O=C1c2cccc([N+](=O)[O-])c2C(=O)N1CCO,-3.4%,20.2%,-7.7%,1.7%,10.5%,.,.,.
CCCc1cc(=O)oc2cc(OCC(=O)NCc3cccs3)ccc12,-3.6%,-2.6%,-5.6%,0.7%,18.5%,.,.,.
Fc1cccc(NCCc2c[nH]c3ccccc23)n1,.,6.9%,-4.9%,-6.9%,-12.3%,.,.,.
CN1CCN(CCCNC(=O)c2cc3c(-c4ccc(Cl)cc4)nn(C)c3s2)CC1,43.6%,?,168.9%,24.6%,?,.,.,.
O=S(=O)(Nc1cc(Sc2ncn[nH]2)c(O)c2ccccc12)c1ccccc1,-6.8%,20µM*,28.2µM*,35.5µM*,2.7%,?,-16.2%,?
Cc1ccccc1NC(=O)CSc1nc2nccnc2c(=O)n1CCc1c[nH]c2ccccc12,.,17.9%,-1.1%,.,.,.,.,.
COc1ccc(/C=C/c2nc(C#N)c(N3CCC(C(N)=O)CC3)o2)cc1OC,.,-4.2%,-0.9%,.,.,.,.,.
COc1cc(/C=C2/C(=O)NN(c3cccc(C)c3)C2=O)ccc1OC(=O)c1ccco1,-2.5%,-6.9%,-9.5%,44.7µM*,4.2%,?,-13.7%,?
O=C(CN1CCCN(Cc2ccccc2F)S1(=O)=O)Nc1ccc(F)c(Cl)c1,.,-15.4%,-8.6%,.,.,.,.,.
O=C1CN(C(=O)c2ccc(Cl)cc2Cl)C(c2ccc(F)cc2)c2cc(F)ccc2N1 (centres undefined),.,1.6%,-7.6%,.,.,.,.,.
CCc1ccc(Nc2ccc3nonc3c2[N+](=O)[O-])cc1,.,12.4%,.,10.4%,.,.,.,.
CCN(CC)CCCNC(=O)CCCn1ncn2c(cc3occc32)c1=O,.,22.0%,-2.2%,.,.,.,.,.
COc1ccc(C(=O)Nc2cc(-c3cccc(C)c3)nn2-c2ccccc2)cc1,.,0.9%,-11.4%,.,.,.,.,.
Nc1nnc(CC(=O)N/N=C/c2ccc(-c3cccc(C(=O)O)c3)o2)s1,11.1%,?,-1.3%,?,-11.1%,?,-21.9%,?
SMILES,RECQ1 inh,FEN1 inhibitor,BLM helicase inh-1,WRN helicase inh-1,APE1 inh,WRN helicase inh-2,TO DNA binding,BLM helicase inh-2
O=C(NCCC1=CCCCC1)c1ccc2c(=O)n3nc(Nc4ccccc4)sc3nc2c1,.,-2.4%,-3.1%,.,.,.,.,.
Cc1nc2cc(NC(=O)N3CCN(c4ccccn4)CC3)ccc2o1,-6.0%,0.0%,2.2%,1.9%,3.1%,.,.,.
COC(=O)C(CC(=O)c1ccc(Br)cc1)n1ccnc1 (centres undefined),-4.8%,?,-9.4%,.,1.8%,-15.4%,-11.3%,?
CCN(Cc1ccccc1)C(=O)c1cnn(-c2ccc(F)cc2)c1-n1cccc1,.,2.0%,-5.9%,.,.,.,.,.
O=C(CSc1nnc(-c2ccccc2)c(-c2ccccc2)n1)NC1CCCC1,.,-9.4%,-1.3%,.,.,.,.,.
CC(C)N1CCc2c(sc(NC(=O)c3cc4cc([N+](=O)[O-])ccc4s3)c2C(N)=O)C1,0.6%,?,?,79.4µM*,-3.6%,17.1µM*,17.1µM*,13.6µM*
Cc1n[nH]c(=S)n(NC(=O)/C=C/C(=O)Nn2c(=S)[nH]nc(C)c2=O)c1=O,-19.6%,44.7µM*,-6.6%,17.8µM*,7.94µM*,?,-15.0%,21.5µM*
